Experimental findings from PubChem BioAssay (EPA / NIEHS) are described below.

Records with an inconclusive call do not appear. Active and inactive are the calls of the source. Rule for the calls: active = hit-call score of the fitted dose curve at least 0.9, where 1 is the maximum; inconclusive = response in the unintended direction; inactive = score below 0.9.

In general, AC50 refers to the concentration giving half of the maximal activity seen.

human Adrenergic, Alpha 2A Receptor (Adra2A), ADRA2A (gene 150), sequence (P08913 whole entry, looked up): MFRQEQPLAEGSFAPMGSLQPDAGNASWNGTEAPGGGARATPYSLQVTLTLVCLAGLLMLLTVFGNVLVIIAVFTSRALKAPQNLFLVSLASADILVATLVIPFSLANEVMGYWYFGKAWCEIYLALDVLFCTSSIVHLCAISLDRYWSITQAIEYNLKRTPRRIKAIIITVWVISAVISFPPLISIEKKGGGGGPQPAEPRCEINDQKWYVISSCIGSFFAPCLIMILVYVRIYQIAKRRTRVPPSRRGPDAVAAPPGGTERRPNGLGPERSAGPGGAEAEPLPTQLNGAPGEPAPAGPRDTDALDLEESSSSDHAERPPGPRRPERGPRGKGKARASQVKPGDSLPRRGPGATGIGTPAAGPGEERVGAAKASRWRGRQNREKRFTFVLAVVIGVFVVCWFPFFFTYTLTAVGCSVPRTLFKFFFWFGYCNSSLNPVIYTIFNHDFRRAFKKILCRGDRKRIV
human Serotonin, 5-Hydroxytryptamine Receptor 6 (5HT6), HTR6 (gene 3362), sequence (P50406 whole entry, looked up): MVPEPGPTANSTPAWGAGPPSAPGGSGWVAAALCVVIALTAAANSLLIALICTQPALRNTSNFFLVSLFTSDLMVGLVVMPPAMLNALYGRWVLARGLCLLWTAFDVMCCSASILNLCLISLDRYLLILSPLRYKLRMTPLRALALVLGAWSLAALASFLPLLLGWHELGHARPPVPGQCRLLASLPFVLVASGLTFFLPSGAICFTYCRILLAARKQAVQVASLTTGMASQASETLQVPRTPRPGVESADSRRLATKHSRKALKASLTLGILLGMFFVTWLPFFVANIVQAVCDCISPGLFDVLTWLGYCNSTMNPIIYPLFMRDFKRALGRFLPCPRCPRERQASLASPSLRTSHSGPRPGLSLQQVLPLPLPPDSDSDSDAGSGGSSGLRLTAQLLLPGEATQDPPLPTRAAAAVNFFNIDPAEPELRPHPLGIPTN

For the first assay, the target named is human Serotonin, 5-Hydroxytryptamine Receptor 5A (5HT5A), HTR5A (gene 3361) (UniProt P47898). Kind of assay: NVS_GPCR_h5HT5A: NovaScreen (NVS) G Protein-Coupled Receptor Assay for human Serotonin, 5-Hydroxytryptamine Receptor 5A (5HT5A) (AID 2283251). In short, it runs like this: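 Membranes from HEK293 cells, radioligand binding read by filtration and scintillation after 1 h. Single-concentration duplicate testing at 25 uM, then concentration-response for actives; positive-direction fitting relative to DMSO.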
human Serotonin, 5-Hydroxytryptamine Receptor 5A (5HT5A), HTR5A (gene 3361), sequence (P47898 whole entry, looked up): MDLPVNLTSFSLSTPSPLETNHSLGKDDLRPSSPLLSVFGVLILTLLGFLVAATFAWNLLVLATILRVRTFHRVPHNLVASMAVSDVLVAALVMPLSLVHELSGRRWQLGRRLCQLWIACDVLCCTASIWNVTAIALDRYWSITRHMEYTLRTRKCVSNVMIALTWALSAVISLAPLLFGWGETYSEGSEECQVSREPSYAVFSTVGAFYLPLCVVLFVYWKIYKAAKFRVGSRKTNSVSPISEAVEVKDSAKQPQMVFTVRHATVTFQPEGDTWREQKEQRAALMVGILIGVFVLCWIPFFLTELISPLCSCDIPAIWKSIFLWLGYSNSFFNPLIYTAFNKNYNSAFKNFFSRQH
As to `CN1CCN(c2ccccc2/C=C2\SCCN(c3ccc(Cl)c(Cl)c3)C2=O)CC1`, the half-maximal activity concentration (AC50) is 0.302 µM (active).
Still for that read-out and setting: to `NC(=O)N(O)[C@@H]1C=C[C@H](Oc2cccc(Oc3ccc(F)cc3)c2)C1` belongs 14 µM (active).
Regarding `CCC(=C(c1ccc(O)cc1)c1ccc(OCCN(C)C)cc1)c1ccccc1`, the AC50 was 3.32 µM (active).
`CC(=O)NC1(c2cccc(F)c2)CCN(CC[C@@]2(c3ccc(Cl)c(Cl)c3)CN(c3ccccc3)C(=O)CO2)CC1`: the AC50 is 28.3 µM (active).
Same read-out and setting: to `CCN(CC)CCNc1ccc(CNC=O)c2sc3ccc(OC)cc3c(=O)c12` belongs 4.96 µM (active); to `Cc1oc(-c2ccccc2)nc1CCOc1ccc(C[C@H](Nc2ccccc2C(=O)c2ccccc2)C(=O)O)cc1`, 9.5 µM (active).
Take `NC(=O)N1C(=O)C(C(=O)c2cc(Cl)cs2)c2cc(F)c(Cl)cc21` (stereo not given): the AC50 is 41.3 µM (active).
For `CCCOc1sc(C(=O)N2CCC(c3cc(CN)ccc3F)CC2)c(C)c1Br`, the concentration at half-maximal activity (AC50) was 15.1 µM (active).
On the same count and under the same terms, under `CCCCCCCCCCCCc1ccccc1S(=O)(=O)O` stands 6.39 µM (active).
With `O=C(O)Cc1cc(I)c(Oc2cc(I)c(O)c(I)c2)c(I)c1`, the call was inactive.
On to `CC[C@H](c1ccc(O)cc1)[C@@H](CC)c1ccc(O)cc1`, for which the AC50 is 1.69 µM (active).

The target of the next assay is guinea pig Opioid, Kappa 1 Receptor (OpiateK), OPRK1 (gene 100135587) (UniProt P41144). Kind of assay: NVS_GPCR_gOpiateK: NovaScreen (NVS) G Protein-Coupled Receptor Assay for guinea pig Opioid, Kappa 1 Receptor (OpiateK) (AID 2283252).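 Note: radioligand displacement from kappa opioid receptor in guinea pig cerebellar membranes; active means reduced radioligand binding relative to DMSO.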 In short, it runs like this: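 Radioligand competition binding using guinea pig cerebellum membrane fraction; 2 h exposure; filter radiodetection. Single concentration 25 uM (duplicate), follow-up concentration-response for actives.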
guinea pig Opioid, Kappa 1 Receptor (OpiateK), OPRK1 (gene 100135587), sequence (P41144 whole entry, looked up): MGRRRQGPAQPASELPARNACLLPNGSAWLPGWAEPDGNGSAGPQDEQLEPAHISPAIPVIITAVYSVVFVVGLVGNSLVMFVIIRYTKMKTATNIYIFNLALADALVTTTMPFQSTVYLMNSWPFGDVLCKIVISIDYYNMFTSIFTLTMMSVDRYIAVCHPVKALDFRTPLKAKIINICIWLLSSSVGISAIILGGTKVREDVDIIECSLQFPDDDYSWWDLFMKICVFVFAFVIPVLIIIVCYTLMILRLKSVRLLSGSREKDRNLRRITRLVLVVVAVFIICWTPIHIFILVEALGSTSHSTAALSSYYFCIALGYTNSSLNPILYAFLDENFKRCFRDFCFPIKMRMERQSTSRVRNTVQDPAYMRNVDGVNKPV
As to `CN1CCN(c2ccccc2/C=C2\SCCN(c3ccc(Cl)c(Cl)c3)C2=O)CC1`, the AC50 is 3.39 µM (active).
Same read-out and setting: under `CC(=O)NC1(c2cccc(F)c2)CCN(CC[C@@]2(c3ccc(Cl)c(Cl)c3)CN(c3ccccc3)C(=O)CO2)CC1` stands 20.8 µM (active).
Still for that read-out and setting: under `CC[C@H](C)[C@@H](C(=O)O)n1sc2ccccc2c1=O` stands 12.7 µM (active).
The same measure, in the same setting: under `CCN(CC)CCNc1ccc(CNC=O)c2sc3ccc(OC)cc3c(=O)c12` stands 25 µM (active).
On to `C#C[C@]1(O)CC[C@H]2[C@@H]3CCC4=CC(=O)CC[C@@H]4[C@H]3CC[C@@]21C`, for which the compound was classed as inactive.
On the same count and under the same terms, under `CCCOc1sc(C(=O)N2CCC(c3cc(CN)ccc3F)CC2)c(C)c1Br` stands “inactive”.
Same read-out and setting: under `CCCCCCCCCCCCc1ccccc1S(=O)(=O)O` stands “inactive”; under `CCCCCCCC(=O)O`, “inactive”.
For the compound `CC[C@H](c1ccc(O)cc1)[C@@H](CC)c1ccc(O)cc1`, the call was inactive.

The next assay addresses human Serotonin, 5-Hydroxytryptamine Receptor 6 (5HT6), HTR6 (gene 3362) (UniProt P50406). The assay can be described thus: NVS_GPCR_h5HT6: NovaScreen (NVS) G Protein-Coupled Receptor Assay for human Serotonin, 5-Hydroxytryptamine Receptor 6 (5HT6) (AID 2283253). The procedure:
NVS_GPCR_h5HT6 is a biochemical, single-readout assay that uses extracted gene-proteins from HEK293 in a cell-free assay. Measurements were taken 1 hour after chemical dosing in a 96-well plate.NVS_GPCR_h5HT6 is one of one assay component(s) measured or calculated from the NVS_GPCR_h5HT6 assay. It is designed to make measurements of radioligand binding, a form of binding reporter, as detected with scintillation counting signals by Filter-based radiodetection technology.Data from the assay component NVS_GPCR_h5HT6 was analyzed into 1 assay endpoint. This assay endpoint, NVS_GPCR_h5HT6, was analyzed in the positive analysis fitting direction relative to DMSO as the negative control and baseline of activity. Using a type of binding reporter, loss-of-signal activity can be used to understand changes in the binding as they relate to the gene HTR6. Furthermore, this assay endpoint can be referred to as a primary readout, because the performed assay has only produced 1 assay endpoint. To generalize the intended target to other relatable targets, this assay endpoint is annotated to the gpcr intended target family, where the subfamily is rhodopsin-like receptor.
Binding assays used specific radioligands (tritiated, iodinated) with non-radioactive competitive displacement ligands in agonist or antagonist protocols (as indicated) and various reference compounds and inhibitors to titrate specific binding to receptors and transporters. Most enzyme assays (CYPs, kinases, phosphatases, proteases, HDACs) used recombinant protein and specific substrates (fluorescence mostly, some colorimetric and radioactive) and inhibitors, followed by a biochemical separation of substrate and product. All assays for the biochemical HTS were initially run in duplicate at a single concentration (10 uM for CYP450 assays and 25 uM for all others). […] Each assay was run with positive and negative controls, and concurrent controls on every plate. The follow-up (secondary) screen tested active chemical-pairs in concentration series, as well as a few additional assays not tested in the primary screen, some selected negative inactives, and several cases re-run in the concentration series for confirmatory purposes.
For `CN1CCN(c2ccccc2/C=C2\SCCN(c3ccc(Cl)c(Cl)c3)C2=O)CC1`, the AC50 was 1.45 µM (active).
Consider `CCC(=C(c1ccc(O)cc1)c1ccc(OCCN(C)C)cc1)c1ccccc1`, for which the AC50 was 1.74 µM (active).
With `CC(=O)NC1(c2cccc(F)c2)CCN(CC[C@@]2(c3ccc(Cl)c(Cl)c3)CN(c3ccccc3)C(=O)CO2)CC1`, the AC50 is 5.94 µM (active).
Take `CCCOc1sc(C(=O)N2CCC(c3cc(CN)ccc3F)CC2)c(C)c1Br`: the half-maximal activity concentration (AC50) is 8.41 µM (active).
Turning to `CCCCCCCCCCCCc1ccccc1S(=O)(=O)O`, the AC50 is 31.9 µM (active).

The target of the next assay is human Adenosine A1 Receptor (AdoRA1), ADORA1 (gene 134) (UniProt P30542). The assay can be described thus: NVS_GPCR_hAdoRA1: NovaScreen (NVS) G Protein-Coupled Receptor Assay for human Adenosine A1 Receptor (AdoRA1) (AID 2283254). The method, boiled down: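 Radioligand binding was run on human cortical membranes, cell-free, with filter-based scintillation counting 1 h after dosing. The primary screen was duplicate at 25 uM, followed by concentration series. Signal loss versus DMSO was fitted positive-direction.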
human Adenosine A1 Receptor (AdoRA1), ADORA1 (gene 134), sequence (P30542 whole entry, looked up): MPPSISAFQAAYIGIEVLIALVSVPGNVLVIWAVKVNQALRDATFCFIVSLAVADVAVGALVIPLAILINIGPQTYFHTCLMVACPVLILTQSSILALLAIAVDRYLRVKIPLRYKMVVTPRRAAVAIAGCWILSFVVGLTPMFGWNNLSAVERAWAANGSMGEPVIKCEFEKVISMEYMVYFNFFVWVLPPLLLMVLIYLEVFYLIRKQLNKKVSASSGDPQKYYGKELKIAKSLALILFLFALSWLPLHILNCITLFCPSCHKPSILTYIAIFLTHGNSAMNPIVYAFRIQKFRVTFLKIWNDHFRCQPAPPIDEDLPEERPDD
`CCC(=C(c1ccc(O)cc1)c1ccc(OCCN(C)C)cc1)c1ccccc1`: the AC50 was 2.12 µM (active).
Same read-out and setting: under `O=C(OCCOCCOC(=O)c1ccccc1)c1ccccc1` stands 5.62 µM (active); under `CCCOC(=O)c1ccc(O)cc1`, 11.8 µM (active).
With `CC#C[C@]1(O)CC[C@H]2[C@@H]3CCC4=CC(=O)CCC4=C3[C@@H](c3ccc(N(C)C)cc3)C[C@@]21C`, the compound was called inactive.
For the compound `CCN(CC)CCNc1ccc(CNC=O)c2sc3ccc(OC)cc3c(=O)c12`, the AC50 was 3.34 µM (active).
The same measure, in the same setting: under `Cc1oc(-c2ccccc2)nc1CCOc1ccc(C[C@H](Nc2ccccc2C(=O)c2ccccc2)C(=O)O)cc1` stands 25 µM (active); under `NC(=O)N1C(=O)C(C(=O)c2cc(Cl)cs2)c2cc(F)c(Cl)cc21` (stereo not given), 8.46 µM (active).
The same measure, in the same setting: to `CCCOc1sc(C(=O)N2CCC(c3cc(CN)ccc3F)CC2)c(C)c1Br` belongs 17.2 µM (active); to `CCCCCCCCCCCCc1ccccc1S(=O)(=O)O`, 18.1 µM (active).
In the case of `O=C(O)Cc1cc(I)c(Oc2cc(I)c(O)c(I)c2)c(I)c1`, the outcome was inactive.
On to `CCCCCCCC(=O)O`, for which the compound was classed as inactive.
With `CC[C@H](c1ccc(O)cc1)[C@@H](CC)c1ccc(O)cc1`, the AC50 is 8.65 µM (active).

The target of a further assay is human Adenosine A2a Receptor (AdoRA2a), ADORA2A (gene 135) (UniProt P29274). Kind of assay: NVS_GPCR_hAdoRA2a: NovaScreen (NVS) G Protein-Coupled Receptor Assay for human Adenosine A2a Receptor (AdoRA2a) (AID 2283256). The method, boiled down: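 HEK293-derived receptor preparation, radioligand displacement, 1.5 h, filtration + scintillation read. Loss of bound signal scored vs DMSO. Single-point 25 uM in duplicate first, then concentration-response for actives.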
human Adenosine A2a Receptor (AdoRA2a), ADORA2A (gene 135), sequence (P29274 whole entry, looked up): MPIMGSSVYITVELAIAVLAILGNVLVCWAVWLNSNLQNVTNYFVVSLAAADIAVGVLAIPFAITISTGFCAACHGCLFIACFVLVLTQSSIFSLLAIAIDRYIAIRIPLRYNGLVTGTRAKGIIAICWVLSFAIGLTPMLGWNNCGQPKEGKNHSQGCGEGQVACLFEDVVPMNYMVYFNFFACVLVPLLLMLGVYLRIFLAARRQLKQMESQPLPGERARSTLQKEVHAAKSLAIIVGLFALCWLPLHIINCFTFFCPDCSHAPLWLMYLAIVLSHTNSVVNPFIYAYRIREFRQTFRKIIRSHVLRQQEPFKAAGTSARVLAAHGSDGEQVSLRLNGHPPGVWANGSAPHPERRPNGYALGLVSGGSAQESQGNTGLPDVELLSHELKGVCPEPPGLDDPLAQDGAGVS
For `Oc1cc2ccccc2c2ccccc12`, the compound was classed as inactive.
In the case of `CCC(=C(c1ccc(O)cc1)c1ccc(OCCN(C)C)cc1)c1ccccc1`, the AC50 is 3.08 µM (active).
For `CC#C[C@]1(O)CC[C@H]2[C@@H]3CCC4=CC(=O)CCC4=C3[C@@H](c3ccc(N(C)C)cc3)C[C@@]21C`, the result was inactive.
Take `CCN(CC)CCNc1ccc(CNC=O)c2sc3ccc(OC)cc3c(=O)c12`: the concentration at half-maximal activity (AC50) is 5.28 µM (active).
As to `CC(C)(C)c1ccc(O)c(C(C)(C)C)c1`, the result was inactive.
Turning to `NC(=O)N1C(=O)C(C(=O)c2cc(Cl)cs2)c2cc(F)c(Cl)cc21` (stereo not given), the concentration at half-maximal activity (AC50) is 19.7 µM (active).
The same measure, in the same setting: under `CCCCCCCCCCCCc1ccccc1S(=O)(=O)O` stands 22.6 µM (active).
For the compound `CC[C@H](c1ccc(O)cc1)[C@@H](CC)c1ccc(O)cc1`, the concentration at half-maximal activity (AC50) was 12.4 µM (active).

Another assay concerns the target human Adrenergic, Alpha 2A Receptor (Adra2A), ADRA2A (gene 150) (UniProt P08913). The assay can be described thus: NVS_GPCR_hAdra2A: NovaScreen (NVS) G Protein-Coupled Receptor Assay for human Adrenergic, Alpha 2A Receptor (Adra2A) (AID 2283257). The method, boiled down:
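Displacement of a specific radioligand from HT29 membrane protein was counted by filter scintillation after 1 h. Compounds were screened in duplicate at 25 uM, and actives were retested in concentration series. Fitting was positive-direction against DMSO.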
Consider `NC(=O)N(O)[C@@H]1C=C[C@H](Oc2cccc(Oc3ccc(F)cc3)c2)C1`, for which the AC50 is 6.62 µM (active).
Turning to `CCN(CC)CCNc1ccc(CNC=O)c2sc3ccc(OC)cc3c(=O)c12`, the call was inactive.
Consider `CCCCCCC(=O)O`, for which the result was inactive.
As for `CCCOc1sc(C(=O)N2CCC(c3cc(CN)ccc3F)CC2)c(C)c1Br`, the AC50 was 4.12 µM (active).
As to `CCCCCCCCCCCCc1ccccc1S(=O)(=O)O`, the compound was called inactive.
